Screening results: PubChem, National Center for Advancing Translational Sciences (NCATS)
Shown are actives, neighbours in structure and some others; about 18% of the full set was active somewhere.
TGFb SMAD3 inh – TGF-b pathway inhibition; HepG2 CAGA-GFP TGF-b/SMAD3 reporter, GFP fluorescence, 18 h; TGF-beta stimulated, 500 pg/mL final; Potency, µM (doses to about 46.1 µM), usual class: inhibitors; 410,000 compounds, 1.2% hits; also: nearly all actives have a fitted effect of over 65% in size
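Using HEPG2 CAGA-GFP reporter cells at 1000 cells/well, we pinned test compounds, stimulated with recombinant TGF-beta (500 pg/mL final) and measured total well GFP after 18 h.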
HepG2 viability – kills HepG2 cells in TGF-b inhibitor counter-screen; HepG2 CAGA-GFP viability, ATP luminescence, 18 h; Potency, µM (highest dose often 46.1 µM), actives largely listed as cytotoxic; 410,000 compounds, 0.76% hits
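HepG2 CAGA-GFP cells (1000/well, DMEM with 1% FBS) received compound, then TGF-beta at 500 pg/mL final, and were incubated 18 hours at 37 degrees C. Viability was read by CellTiter-Glo luminescence. Media-only wells were set as complete cell-killing and DMSO as no toxicity.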
TDP1 inh – TDP1 (human) enzyme inhibition | recombinant TDP1, AlphaScreen DNA substrate cleavage | Potency, µM (highest dose often 130 µM), actives largely listed as inhibitors | AID 485290 | 350,000 compounds, 0.28% hits | Q9NUW8; also: nearly all actives have a fitted effect of over 40% in size
Target sequence (Q9NUW8 whole entry, looked up): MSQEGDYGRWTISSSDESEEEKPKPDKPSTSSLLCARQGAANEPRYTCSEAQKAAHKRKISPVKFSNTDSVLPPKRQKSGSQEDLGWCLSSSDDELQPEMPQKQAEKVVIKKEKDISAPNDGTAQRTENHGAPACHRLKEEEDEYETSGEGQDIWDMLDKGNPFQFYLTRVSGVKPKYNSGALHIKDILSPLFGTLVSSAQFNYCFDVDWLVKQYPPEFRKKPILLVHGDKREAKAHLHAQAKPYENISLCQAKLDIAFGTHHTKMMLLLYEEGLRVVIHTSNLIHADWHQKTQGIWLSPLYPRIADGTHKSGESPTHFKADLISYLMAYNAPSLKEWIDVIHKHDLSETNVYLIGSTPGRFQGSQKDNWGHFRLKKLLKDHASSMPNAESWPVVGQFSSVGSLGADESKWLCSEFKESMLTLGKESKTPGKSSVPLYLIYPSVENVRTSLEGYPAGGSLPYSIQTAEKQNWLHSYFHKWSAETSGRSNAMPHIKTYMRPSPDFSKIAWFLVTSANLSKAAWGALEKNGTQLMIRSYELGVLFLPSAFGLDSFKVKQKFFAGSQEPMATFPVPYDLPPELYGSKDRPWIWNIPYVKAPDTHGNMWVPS
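Recombinant human Tdp1 (E. coli-expressed, 1 nM final) preincubated with compounds 15 min at room temperature, then 5'-biotin/3'-phosphotyrosine-FITC DNA substrate (15 nM final) added for 5 min. AlphaScreen beads (10 ug/ml final) added 10 min; cleavage lowers signal.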
TDP1 cell noCPT – qHTS for Inhibitors of human tyrosyl-DNA phosphodiesterase 1 (TDP1): qHTS in cells in absence of CPT. DT40 Tdp1-/- hTDP1 cells, no CPT, ATP luminescence, 48 h. Potency, µM (doses to about 46.2 µM), most hits filed as inhibitors. 420,000 compounds, 15% hits; also: nearly all actives have a fitted effect of over 55% in size
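Camptothecin absent (DMSO only). Human TDP1-complemented DT40 knockout cells, 400 cells/well, 37 °C for minimum 48 hr; ATP measured via CellTiter-Glo, 30 min dark incubation, luminescence.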
IL1B secr inh – inflammasome signaling inhibition, IL-1 beta readout; AID 743279; THP-1 LPS/ATP IL-1B secretion, AlphaLISA, 16 h; hits give low values; 360,000 compounds, 4.7% hits; activity change, % at 57.5 µM; in the data active = activity change below about -50%; inconclusive = mostly about -30% to -49%
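THP-1 cells pretreated 1 hr with compounds (up to 57.5 uM final), then stimulated with LPS (250 ng/mL final) plus ATP (1.25 mM final); secreted IL-1B measured by AlphaLISA after 16 hr, decreased signal indicating inhibition.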
DT40 TDP1 CPT – growth inhibition of DT40 Tdp1-/-;hTDP1 cells with camptothecin (screen for TDP1 inhibitors); chicken DT40 Tdp1-/-;hTDP1 cells + 20 nM CPT, ATP luminescence, 48 h; Potency, µM (top dose mostly 46.2 µM), most hits filed as inhibitors; 420,000 compounds, 12% hits; AID 686979; also: nearly all actives have a fitted effect of over 55% in size
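Chicken DT40 Tdp1-/- cells complemented with human TDP1, 400 cells/well, exposed to compounds plus 20 nM camptothecin for at least 48 h at 37 C; viability read as ATP content by CellTiter-Glo luminescence.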
Of the large screens only hits and unclear results are named; the others gave an inactive call. Unless noted, calls follow the shape of the dose curve; as a rule, active = well fitted curve in the direction sought with a large enough effect; inconclusive = small, poorly fitted or top-dose-only effect, or another doubt; inactive = no such curve, though single readings can be large; an effect the other way counts as inactive or inconclusive.

CCCOc1ccc(Cn2cnc3ccccc32)cc1	TDP1 cell noCPT 13µM, DT40 TDP1 CPT inconclusive
CCCCCCCCCn1ccc(=N)cc1	TGFb SMAD3 inh inconclusive, TDP1 cell noCPT 0.15µM, IL1B secr inh -94, DT40 TDP1 CPT 0.23µM
C=CCn1c(O)c(C2=c3ccccc3=NC2=O)c2ccccc21	TGFb SMAD3 inh inconclusive, TDP1 cell noCPT 4.1µM, DT40 TDP1 CPT inconclusive (no result: TDP1 inh)
COc1ccc(NC(=O)c2ccco2)cc1NC(=O)COc1ccccc1[N+](=O)[O-]	none (no result: TDP1 inh)
Cc1cccn2cc(COc3cccc([N+](=O)[O-])c3)nc12	none
Cc1ccc(-c2cc(-c3ccco3)c3c(N)c(C(=O)NN)oc3n2)cc1	TDP1 cell noCPT inconclusive, DT40 TDP1 CPT inconclusive
Cc1ccc(/C=C2/C(=N)N3N=C(CC(=O)N4CCCC4)SC3=NC2=O)o1	TGFb SMAD3 inh inconclusive, TDP1 cell noCPT inconclusive, DT40 TDP1 CPT inconclusive
Cc1ccc(N2CC(NC(=O)C3CCCCC3)CC2=O)cc1 (configuration not stated)	none (no result: IL1B secr inh)
COC(=O)CNC(=O)/C=C/c1cc(Br)ccc1OC	none
N#C/C(=C/c1ccc(N2CCCCC2)o1)c1cccc(F)c1	TDP1 cell noCPT 15µM, DT40 TDP1 CPT 10µM
COc1ccc(/C(C)=N/NC(=O)CNC(=O)/C=C\c2ccco2)cc1	TDP1 cell noCPT 9.2µM, DT40 TDP1 CPT 13µM
Cc1ccc(CCNC(=O)c2cc3c(=O)n(C)c4ccccc4c3n2C)cc1	TGFb SMAD3 inh inconclusive, TDP1 cell noCPT inconclusive, DT40 TDP1 CPT inconclusive (no result: IL1B secr inh)
Fc1ccccc1Oc1nc(-c2ccncc2)nc2ccccc12	TDP1 cell noCPT 16µM, DT40 TDP1 CPT inconclusive
Cc1nn(CCCC(=O)Nc2ccccc2C(F)(F)F)c(=O)c2c1sc1ccccc12	TDP1 cell noCPT inconclusive (no result: IL1B secr inh)
Cc1nn(-c2ccccc2)c2c1N(CC(=O)NCc1ccc(N(C)C)cc1)C(=O)CS2	TDP1 cell noCPT 18.4µM, DT40 TDP1 CPT inconclusive (no result: IL1B secr inh)
Cc1ccc(OCCC(=O)Nc2cc(S(=O)(=O)N3CCOCC3)ccc2N2CCCC2)cc1	TDP1 cell noCPT 15µM, IL1B secr inh inconclusive, DT40 TDP1 CPT inconclusive (no result: TDP1 inh)
CC(C)(C)OC(=O)NCCCC[C@H](NC(=O)c1[nH]cnc1C(=O)N[C@@H](Cc1ccccc1)C(=O)OCc1ccccc1)C(=O)OC(C)(C)C	TGFb SMAD3 inh inconclusive, TDP1 cell noCPT inconclusive, DT40 TDP1 CPT inconclusive
C=C1C(=O)OC2C1C(OC(=O)C(C)=CC)CC(=C)C1C(O)C3OC3(C)C21O (configuration not stated)	TDP1 cell noCPT 15µM, IL1B secr inh -101, DT40 TDP1 CPT 15µM (no result: TDP1 inh)
COc1ccc(CC(=S)N2CCOCC2)cc1	TDP1 cell noCPT 18µM, DT40 TDP1 CPT inconclusive
Cc1ccc(S(=O)(=O)Nc2ccccc2CNc2ccc(Br)cn2)cc1	TGFb SMAD3 inh inconclusive, TDP1 cell noCPT 29µM, DT40 TDP1 CPT inconclusive
CNc1ccc(Br)cc(C(=O)/C=C/c2ccc(OC)cc2)c1=O	TDP1 cell noCPT 18µM, IL1B secr inh inconclusive, DT40 TDP1 CPT 6.5µM
COc1ccc(CCNC(=O)c2nn(-c3ccc(C)cc3)c(=O)c3c2c2ccccc2n3C)cc1OC	TDP1 cell noCPT 2.1µM, DT40 TDP1 CPT inconclusive (no result: IL1B secr inh)
Cc1ccc(OCc2nc3ccccc3n2CCOc2ccc(Cl)cc2)cc1	TGFb SMAD3 inh inconclusive, TDP1 cell noCPT 18µM, DT40 TDP1 CPT inconclusive (no result: IL1B secr inh)
CCN(C(=O)COC(=O)c1ccc2c(c1)OCO2)c1ccc(F)cc1	DT40 TDP1 CPT inconclusive
CN(Cc1ccccc1)c1ncnc2[nH]ncc12	DT40 TDP1 CPT inconclusive (no result: TDP1 inh)
CC(=O)NC(c1cccc(F)c1)c1nc(-c2cnc3ccccc3c2)cs1 (configuration not stated)	TDP1 cell noCPT inconclusive, DT40 TDP1 CPT inconclusive (no result: TDP1 inh)
CN(C)c1ccc(C2=Cc3ccccc3C2)cc1	TGFb SMAD3 inh inconclusive, TDP1 cell noCPT inconclusive, DT40 TDP1 CPT inconclusive (no result: TDP1 inh, IL1B secr inh)
COc1cc(CCN2C(=O)N[C@@H](CCc3ccccc3)C(C(C)=O)=C2C)cc(OC)c1OC	TDP1 cell noCPT 23.1µM, DT40 TDP1 CPT inconclusive
Cc1cc(C)nc(N2CCC(C(=O)NCc3ccccc3)CC2)n1	none
Cc1ccc(C)c(N2CCN(C(=O)COc3cc(=O)n(C)c4ccccc34)CC2)c1	TDP1 cell noCPT inconclusive, DT40 TDP1 CPT 14.6µM
CCn1c(COc2ccc(C)cc2)nc2ccccc21	TDP1 cell noCPT inconclusive, IL1B secr inh -76, DT40 TDP1 CPT inconclusive
CCN1CC(CNCc2cn(-c3ccc(OC)cc3)nc2-c2ccccc2Cl)CC1=O (configuration not stated)	TDP1 cell noCPT inconclusive, IL1B secr inh -51, DT40 TDP1 CPT inconclusive
O=C(CN1C(=O)/C(=C/c2ccccc2Cl)SC1=S)NC1CCS(=O)(=O)C1 (configuration not stated)	none
CCOc1ccc(N(C)S(=O)(=O)c2cc(-c3cc(C)no3)ccc2CC)cc1	TGFb SMAD3 inh inconclusive, TDP1 cell noCPT 18µM, DT40 TDP1 CPT inconclusive
CCn1ccc(=N)cc1	none
CCCCCC(=O)Nc1cc(S(=O)(=O)N2CCOCC2)ccc1N1CCN(C)CC1	none
CCCCn1c(C(C)NC(=O)c2cccs2)nc2ccccc21 (configuration not stated)	TGFb SMAD3 inh inconclusive, TDP1 cell noCPT inconclusive, DT40 TDP1 CPT inconclusive
COc1ccc2nc(SCC(=O)Nc3ccc4sc(C)nc4c3)c(C#N)cc2c1	TGFb SMAD3 inh inconclusive, TDP1 cell noCPT 8.2µM, DT40 TDP1 CPT 13µM
Cc1ccc(C(O)c2ncc(-c3ccc(F)cc3)[nH]2)cc1F (configuration not stated)	TDP1 cell noCPT inconclusive, DT40 TDP1 CPT inconclusive (no result: TDP1 inh)
CCc1ccc2oc(C(=O)NC3CCS(=O)(=O)C3)cc(=O)c2c1 (configuration not stated)	none
Brc1cccc(-c2nnc(CN3CCN(c4ccccn4)CC3)o2)c1	none (no result: IL1B secr inh)
